# Measurements taken from PubChem BioAssay.
# Activity calls are given as the source filed them. Unless noted, how the calls were made is not given here.
# What was measured:
# [1] = system: XIP peptide (Xip251-270) binding; test: small-molecule binders of XIP peptide, primary screen, biochemical, small-molecule microarray, fluorescence 635/667 nm, 0.1 µg/mL protein (AID 1182); details: fluorescent protein binding, 635 nm, higher = more signal, called active from +8 up or from −8 down
# [2] = system: XIP peptide (Xip251-270); test: small-molecule binders of XIP peptide, primary screen, biochemical, small-molecule microarray, fluorescence 635/667 nm, 0.5 µg/mL protein (AID 1183); details: small-molecule microarray binding, fluorescence 635 nm; higher = more signal
# [3] = Plasmodium falciparum growth inhibition, primary screen, strain 3D7, DAPI fluorescence, 100 nL (AID 1184);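 further: parasites grown inside human red blood cells in medium with human serum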; details: P. falciparum 3D7 growth, 3 d, higher = more signal
# [4] = molecular target: Homeobox protein Hox-A13 (Mus musculus) (UniProt Q62424); test: inhibitors of HoxA13-DNA binding, primary screen, biochemical, fluorescence polarization, labeled oligonucleotide (AID 1185); details: 15 min, higher = more signal, called active from +8 up or from −8 down
# Chain of Homeobox protein Hox-A13 (Mus musculus) (Q62424 whole entry, looked up): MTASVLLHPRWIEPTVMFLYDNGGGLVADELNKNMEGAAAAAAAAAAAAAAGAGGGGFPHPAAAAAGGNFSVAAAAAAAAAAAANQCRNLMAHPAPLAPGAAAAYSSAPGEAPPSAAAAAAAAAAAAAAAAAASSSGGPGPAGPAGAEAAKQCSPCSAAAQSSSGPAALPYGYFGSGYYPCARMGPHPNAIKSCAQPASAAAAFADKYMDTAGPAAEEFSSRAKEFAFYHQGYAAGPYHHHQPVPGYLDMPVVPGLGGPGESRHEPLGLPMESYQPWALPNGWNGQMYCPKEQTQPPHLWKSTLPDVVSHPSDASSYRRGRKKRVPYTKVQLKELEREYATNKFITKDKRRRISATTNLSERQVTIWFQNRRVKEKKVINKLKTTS
# [5] = inhibitors of hydroxyurea-induced Chk1 phosphorylation, primary screen, imaging, HeLa, phospho-Chk1 antibody, percent positive cells (AID 1186); details: hydroxyurea-induced phospho-Chk1 immunofluorescence imaging, higher = more signal
# [6] = inhibitors of hydroxyurea-induced Chk1 phosphorylation, primary screen, imaging, HeLa, phospho-Chk1 nuclear intensity (AID 1187); details: hydroxyurea-induced phospho-Chk1 immunofluorescence imaging, higher = more signal
Compound,composite z-score [1],composite z-score [2],z-score [3],z-score [4],z-score [5],z-score [6]
CCCCCCCCCCC(O)C1C=CC2C(=O)NC(=O)C2N1Nc1ccccn1 (configuration not stated),-0.0785 (inactive),-0.0706,1.05,-2.89 (inactive),0.764 (inactive),0.554 (inactive)
COC(=O)[C@@]1(Cc2ccc(OC)cc2)[C@H]2c3cc(C(=O)N(C)C)n(Cc4cc(F)c(F)c(F)c4)c3C[C@H]2CN1C(=O)c1ccccc1,0.0306 (inactive),0.577,-1.81,-1.93 (inactive),0.102 (inactive),-0.186 (inactive)
COC(=O)[C@@]1(Cc2ccc(OC)cc2)[C@H]2c3cc(C(=O)N(C)C)n(CCF)c3C[C@H]2CN1C(=O)c1ccccc1,0.0026 (inactive),0.449,-1.65,-3.59 (inactive),0.326 (inactive),-0.241 (inactive)
O=C1N(CCS(=O)(=O)c2ccccc2)Cc2ccccc2C[C@@]12COC(c1ccc(OCCCO)cc1)=N2,0.913 (inactive),0.82,-2.05,-4.6 (inactive),-1.03 (inactive),-1.29 (inactive)
CC(C)(C)OC(=O)CC[C@@]1(C(=O)N2CCCCC2)N=C(c2ccc(OCCCO)cc2)O[C@@H]1c1ccccc1N=[N+]=[N-],0.416 (inactive),0.83,-2.08,-3.63 (inactive),-0.184 (inactive),-0.414 (inactive)
CCCNC(=O)[C@@]1(Sc2ccc(C)cc2)CC(=O)N(Cc2ccccc2)[C@@H]1c1ccc(CO)cc1I,0.334 (inactive),0.889,0.179,-2.54 (inactive),0.264 (inactive),0.372 (inactive)
COc1ccc([Si](C)(C)[C@@H]2[C@@H](CC(=O)N(CCO)Cc3ccccc3)O[C@]3(C(=O)N(C)c4c(Br)cc(C)cc43)[C@H]2C)cc1,0.48 (inactive),0.373,-1.48,-6.47 (inactive),-0.743 (inactive),-1.69 (inactive)
O=C(O)[C@@]1(Cc2ccccc2)COC(c2ccc(OCCCO)cc2)=N1,-0.781 (inactive),-0.486,-0.0272,-1.29 (inactive),-0.0393 (inactive),0.204 (inactive)
COCCOC(=O)N1C(=O)[C@@]2(c3cc(C#CCCO)ccc31)[C@H](c1ccc(OCCO)cc1)N1[C@H](c3ccccc3)[C@H](c3ccccc3)OC(=O)[C@H]1[C@@H]2C(=O)N1CCc2cc(OC)c(OC)cc2C1,0.311 (inactive),0.736,-1.87,2.71 (inactive),-0.209 (inactive),0.0256 (inactive)
C#CCOC(=O)N[C@H](C=CCCCC)c1ccccc1,0.0811 (inactive),-0.632,-0.817,-3.62 (inactive),0.163 (inactive),0.195 (inactive)
COCCOC(=O)N1C(=O)[C@@]2(c3cc(C#Cc4ccc(OC)cc4)ccc31)[C@H](C(N)=O)[C@H]1C(=O)O[C@H](c3ccccc3)[C@H](c3ccccc3)N1[C@@H]2c1ccc(OCCO)cc1,0.283 (inactive),0.721,-2.35,-1.11 (inactive),0.0311 (inactive),0.239 (inactive)
C[N+](C)(C)CCCC[C@@H]1NC(=O)[C@@H]2C[C@H](C(=O)O)[C@H](c3cccc(OCCO)c3)N2C1=O,1.36 (inactive),0.246,-0.0179,-3.69 (inactive),0.153 (inactive),0.16 (inactive)
CCCCC(CC)C(O)C1C=CC2C(=O)NC(=O)C2N1Nc1ccccn1 (configuration not stated),0.327 (inactive),0.781,0.133,-3.87 (inactive),0.0438 (inactive),-0.119 (inactive)
C[C@]12C(=O)N(CCCO)[C@@H]3C(=O)N(c4ccc(Cl)cc4)CC=CC31O[C@@H]1/C=C\CCCOC(=O)C12 (some centres not stated),-0.232 (inactive),-0.271,0.571,-6.08 (inactive),-0.647 (inactive),-0.0294 (inactive)
COCCCNC(=O)[C@]1(Cc2ccccc2CN=[N+]=[N-])N=C(c2ccc(OCCCO)cc2)O[C@@H]1c1ccccc1CN=[N+]=[N-],0.22 (inactive),0.744,-2.48,-2.43 (inactive),-0.0731 (inactive),-0.303 (inactive)
COc1cc(NN2C(C(O)c3ccc(I)cc3)C=CC3C(=O)N(C)C(=O)C32)cc(OC)c1OC (configuration not stated),1.42 (inactive),-0.064,-0.336,-1.63 (inactive),-0.297 (inactive),-0.449 (inactive)
C=C[C@@H](O)[C@H]1CC(c2ccccc2)=NO1,0.465 (inactive),-0.299,0.99,-0.345 (inactive),-0.386 (inactive),-0.573 (inactive)
C[N+](C)(C)CCCCCCNC(=O)[C@@H]1C[C@@H]2C(=O)NCC(=O)N2[C@@H]1c1cccc(OCCO)c1,0.525 (inactive),0.421,-0.848,-4.4 (inactive),-0.177 (inactive),-0.261 (inactive)
CC(C)CN1C(=O)[C@@]2(Cc3ccccc31)c1ccccc1C(=O)N(Cc1ccccc1)[C@H]2c1ccc(CO)cc1,2.02 (inactive),-0.526,-0.435,-1.07 (inactive),-0.0605 (inactive),-0.197 (inactive)
CC(C)N1C(=O)c2ccccc2[C@](C)(C(=O)O)[C@@H]1c1ccc(CO)cc1,0.202 (inactive),0.0967,0.859,-1.63 (inactive),0.113 (inactive),0.318 (inactive)
COc1ccc([Si](C)(C)[C@H]2[C@H](CCn3cc(CCO)nn3)O[C@@]3(C(=O)N(Cc4cccc(N5C(=O)c6cccc7cccc5c67)c4)c4ccccc43)[C@@H]2C)cc1,0.979 (inactive),0.697,-2.55,-2.56 (inactive),-0.854 (inactive),0.0226 (inactive)
C[N+](C)(C)CCCCCCNC(=O)[C@H]1C[C@H]2C(=O)N3CCC[C@H]3C(=O)N2[C@H]1c1cccc(OCCO)c1,0.883 (inactive),0.713,0.14,-3.94 (inactive),0.372 (inactive),0.182 (inactive)
C=CCNC(=O)[C@@H]1[C@H]2C(=O)O[C@H](c3ccccc3)[C@H](c3ccccc3)N2[C@H](c2ccc(O)cc2)[C@@]12C(=O)Nc1ccc(C#CCCO)cc12,3.57 (inactive),0.693,-0.37,-5.14 (inactive),-0.154 (inactive),-0.0542 (inactive)
O=C1NC(=O)C2C1C=CC(C(O)c1ccc(-c3ccccc3)s1)N2Nc1ccccn1 (configuration not stated),1.05 (inactive),0.212,-0.169,-3.88 (inactive),0.773 (inactive),-0.264 (inactive)
C=C(/C(=C/C[C@@H](OC(=O)c1ccncc1)c1cccc(OCCO)c1)c1cc(C(=O)OC)ccc1OC)C(C)C,0.577 (inactive),0.723,-3.13,-3.8 (inactive),-0.185 (inactive),-0.235 (inactive)
C=C(COC)C(=O)CC[C@H](OC(=O)c1ccccc1-c1ccccc1C(=O)O)c1ccc(OCCO)cc1,0.0817 (inactive),0.264,-1.84,-5.78 (inactive),-0.33 (inactive),-0.537 (inactive)
O=[N+]([O-])c1ccc(C[n+]2ccc(-c3ccc(CO)cc3)cc2)o1,0.406 (inactive),0.905,-1.29,-3.8 (inactive),0.137 (inactive),0.657 (inactive)
